± gives the standard deviation of the averaged measurements. About 6,500 targets were measured; listed, in parts, are those with the largest changes and a random draw of the rest.
Compound: Nc1ncnc2c1ncn2[C@@H]1O[C@H](COP(=O)(O)OP(=O)(O)OP(=O)(O)O)[C@@H](O)[C@H]1O [adenosine triphosphate]
Assay: NP40-soluble protein abundance relative to vehicle (solubility fold change) (ratio); higher = more soluble protein in presence of ATP
Method in brief: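 In three independent experiments, Jurkat crude lysate made by Dounce homogenisation was treated for 10 min at room temperature and then 3 min at 37 °C with eight concentrations ranging from 0.1 to 10 mM. It was then solubilised with 0.8% NP40 plus benzonase for 60 min at 4 °C and ultracentrifuged. The supernatant was TMT-labelled for LC-MS/MS, and each value is the fold change against the detergent-processed vehicle for the same replicate, using vsn-normalised intensities.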

UniProt Q9H6R0, sequence (Q9H6R0 whole entry): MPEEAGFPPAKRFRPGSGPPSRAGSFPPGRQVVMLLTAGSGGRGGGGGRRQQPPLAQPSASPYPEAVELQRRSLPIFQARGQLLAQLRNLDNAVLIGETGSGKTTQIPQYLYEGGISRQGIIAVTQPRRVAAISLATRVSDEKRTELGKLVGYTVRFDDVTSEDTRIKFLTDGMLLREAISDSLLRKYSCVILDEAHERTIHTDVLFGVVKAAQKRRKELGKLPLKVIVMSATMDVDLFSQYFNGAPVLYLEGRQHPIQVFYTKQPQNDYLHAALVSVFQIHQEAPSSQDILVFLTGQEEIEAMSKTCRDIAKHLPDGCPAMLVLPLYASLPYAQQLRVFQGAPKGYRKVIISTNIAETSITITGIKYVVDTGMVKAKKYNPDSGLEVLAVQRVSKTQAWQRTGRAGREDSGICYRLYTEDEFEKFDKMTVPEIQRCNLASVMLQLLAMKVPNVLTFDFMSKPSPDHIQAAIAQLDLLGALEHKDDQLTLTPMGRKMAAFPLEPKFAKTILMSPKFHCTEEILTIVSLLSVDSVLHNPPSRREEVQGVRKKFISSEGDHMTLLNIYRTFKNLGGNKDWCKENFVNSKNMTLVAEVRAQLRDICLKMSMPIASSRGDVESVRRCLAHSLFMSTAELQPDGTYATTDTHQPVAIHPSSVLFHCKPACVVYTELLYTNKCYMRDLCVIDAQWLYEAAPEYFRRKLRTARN
UniProt Q96EZ8, sequence (Q96EZ8 whole entry): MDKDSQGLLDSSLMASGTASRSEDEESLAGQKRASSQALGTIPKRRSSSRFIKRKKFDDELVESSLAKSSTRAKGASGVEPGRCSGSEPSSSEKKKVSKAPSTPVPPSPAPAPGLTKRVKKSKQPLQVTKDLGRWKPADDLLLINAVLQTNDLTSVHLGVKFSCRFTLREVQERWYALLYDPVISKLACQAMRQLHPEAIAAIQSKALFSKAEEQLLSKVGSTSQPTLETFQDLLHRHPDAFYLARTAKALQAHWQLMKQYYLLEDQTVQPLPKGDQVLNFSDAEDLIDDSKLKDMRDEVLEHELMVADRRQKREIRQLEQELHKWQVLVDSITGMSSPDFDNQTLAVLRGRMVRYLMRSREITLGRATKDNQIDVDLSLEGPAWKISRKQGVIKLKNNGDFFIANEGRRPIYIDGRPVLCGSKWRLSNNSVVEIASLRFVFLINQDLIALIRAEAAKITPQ
UniProt Q8WYP5, sequence (Q8WYP5 whole entry): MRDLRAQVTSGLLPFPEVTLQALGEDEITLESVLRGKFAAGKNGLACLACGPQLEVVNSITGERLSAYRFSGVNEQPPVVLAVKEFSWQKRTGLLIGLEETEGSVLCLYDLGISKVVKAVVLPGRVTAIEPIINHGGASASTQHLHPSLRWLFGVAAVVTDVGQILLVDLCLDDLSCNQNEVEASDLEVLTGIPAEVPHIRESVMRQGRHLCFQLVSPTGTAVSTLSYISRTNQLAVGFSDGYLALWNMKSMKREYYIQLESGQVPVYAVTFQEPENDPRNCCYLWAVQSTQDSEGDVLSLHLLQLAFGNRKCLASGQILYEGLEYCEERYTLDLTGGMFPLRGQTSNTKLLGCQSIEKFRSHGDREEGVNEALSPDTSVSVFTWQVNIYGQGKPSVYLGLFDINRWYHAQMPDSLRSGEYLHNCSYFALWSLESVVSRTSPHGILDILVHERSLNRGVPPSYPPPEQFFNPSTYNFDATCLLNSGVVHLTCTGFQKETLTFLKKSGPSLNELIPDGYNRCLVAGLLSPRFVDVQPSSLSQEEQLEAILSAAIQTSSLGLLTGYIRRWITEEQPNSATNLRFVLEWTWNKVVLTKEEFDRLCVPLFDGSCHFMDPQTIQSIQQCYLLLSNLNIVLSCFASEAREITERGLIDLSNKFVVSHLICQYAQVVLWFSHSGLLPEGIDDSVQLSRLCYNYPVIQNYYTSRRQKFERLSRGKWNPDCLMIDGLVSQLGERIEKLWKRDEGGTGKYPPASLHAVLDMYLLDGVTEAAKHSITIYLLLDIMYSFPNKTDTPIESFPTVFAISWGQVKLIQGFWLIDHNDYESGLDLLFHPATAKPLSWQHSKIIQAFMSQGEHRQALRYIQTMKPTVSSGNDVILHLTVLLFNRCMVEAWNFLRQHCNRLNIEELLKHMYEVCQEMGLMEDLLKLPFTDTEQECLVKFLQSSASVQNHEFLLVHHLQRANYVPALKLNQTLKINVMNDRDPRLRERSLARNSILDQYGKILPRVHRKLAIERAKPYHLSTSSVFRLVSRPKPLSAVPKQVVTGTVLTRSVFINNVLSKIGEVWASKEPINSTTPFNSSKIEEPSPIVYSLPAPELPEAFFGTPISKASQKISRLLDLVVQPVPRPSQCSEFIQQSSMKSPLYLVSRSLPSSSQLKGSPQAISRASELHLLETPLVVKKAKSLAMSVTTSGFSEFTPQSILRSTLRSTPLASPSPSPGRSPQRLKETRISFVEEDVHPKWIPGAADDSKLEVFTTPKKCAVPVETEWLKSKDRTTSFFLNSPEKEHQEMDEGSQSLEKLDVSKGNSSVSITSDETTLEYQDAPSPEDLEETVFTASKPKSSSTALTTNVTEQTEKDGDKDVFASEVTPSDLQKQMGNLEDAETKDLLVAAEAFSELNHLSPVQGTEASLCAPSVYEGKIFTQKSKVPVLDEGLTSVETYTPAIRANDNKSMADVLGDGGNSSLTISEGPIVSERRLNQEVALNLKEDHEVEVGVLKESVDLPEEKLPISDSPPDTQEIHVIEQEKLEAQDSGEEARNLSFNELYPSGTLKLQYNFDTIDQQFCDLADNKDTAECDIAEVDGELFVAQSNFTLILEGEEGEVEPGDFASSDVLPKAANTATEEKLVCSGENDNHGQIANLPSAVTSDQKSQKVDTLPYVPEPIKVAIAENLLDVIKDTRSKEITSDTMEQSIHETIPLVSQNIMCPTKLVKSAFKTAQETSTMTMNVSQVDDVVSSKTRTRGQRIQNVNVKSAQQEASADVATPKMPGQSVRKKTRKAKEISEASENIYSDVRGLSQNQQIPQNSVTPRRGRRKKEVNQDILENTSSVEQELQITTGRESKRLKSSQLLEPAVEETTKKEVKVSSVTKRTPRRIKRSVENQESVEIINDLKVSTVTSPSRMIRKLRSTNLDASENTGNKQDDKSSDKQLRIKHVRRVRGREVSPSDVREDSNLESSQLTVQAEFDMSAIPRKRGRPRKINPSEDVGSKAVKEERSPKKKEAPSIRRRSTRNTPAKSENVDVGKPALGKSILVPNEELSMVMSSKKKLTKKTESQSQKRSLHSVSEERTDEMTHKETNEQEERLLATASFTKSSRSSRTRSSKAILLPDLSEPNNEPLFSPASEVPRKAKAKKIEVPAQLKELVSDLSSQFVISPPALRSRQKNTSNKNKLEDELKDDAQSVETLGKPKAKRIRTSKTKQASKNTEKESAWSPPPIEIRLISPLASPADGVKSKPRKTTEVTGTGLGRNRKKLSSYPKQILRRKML
UniProt Q9HAD4, sequence (Q9HAD4 whole entry): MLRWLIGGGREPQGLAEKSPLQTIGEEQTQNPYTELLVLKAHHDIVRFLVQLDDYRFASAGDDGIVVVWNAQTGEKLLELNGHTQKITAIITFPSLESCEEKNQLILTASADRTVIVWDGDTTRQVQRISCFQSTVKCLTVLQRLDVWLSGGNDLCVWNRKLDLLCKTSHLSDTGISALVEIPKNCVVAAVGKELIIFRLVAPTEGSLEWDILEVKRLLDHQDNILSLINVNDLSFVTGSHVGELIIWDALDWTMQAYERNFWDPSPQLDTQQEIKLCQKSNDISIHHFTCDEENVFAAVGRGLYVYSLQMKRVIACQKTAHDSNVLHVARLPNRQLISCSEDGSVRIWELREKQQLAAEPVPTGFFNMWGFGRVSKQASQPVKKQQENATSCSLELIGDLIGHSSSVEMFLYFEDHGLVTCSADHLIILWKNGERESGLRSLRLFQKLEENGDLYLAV

Target	NP40-soluble protein abundance (concentration: 1mM)	NP40-soluble protein abundance (concentration: 2mM)	NP40-soluble protein abundance (concentration: 4mM)	NP40-soluble protein abundance (concentration: 6mM)	NP40-soluble protein abundance (concentration: 8mM)	NP40-soluble protein abundance (concentration: 10mM)
WDR41 (UniProt Q9HAD4)	1.03 ± 0.026	0.994 ± 0.08	1.08 ± 0.062	1 ± 0.033	1 ± 0.065	1.01 ± 0.043
UniProt Q8WYP5|Q8WYP5-2|Q8WYP5-3	1.13 ± 0.037	1.16 ± 0.048	1.28 ± 0.079	1.38 ± 0.096	1.42 ± 0.12	1.53 ± 0.13
UniProt Q96EZ8|Q96EZ8-2|Q96EZ8-3	1.08 ± 0.04	1.06 ± 0.053	1.08 ± 0.013	1.09 ± 0.093	1.14 ± 0.038	1.18 ± 0.044
DHX33 (UniProt Q9H6R0)	1.04 ± 0.059	1.1 ± 0.012	1.349 ± 0.0092	1.29 ± 0.089	1.44 ± 0.18	1.51 ± 0.2

Source: the supplement of paper PMC6411743
